Assay outcomes: PubChem BioAssay, National Center for Advancing Translational Sciences (NCATS)
Sampled rows, rich in hits. Any-hit rate of the full collection: about 19%.
TDP1 cell noCPT – qHTS for Inhibitors of human tyrosyl-DNA phosphodiesterase 1 (TDP1): qHTS in cells in absence of CPT; DT40 Tdp1-/- hTDP1 cells, no CPT, ATP luminescence, 48 h; Potency, µM (highest dose often 46.2 µM), inactives show at the highest dose activity change, negative = growth inhibition, hits mostly inhibitors; hit rate 15% among 420,000; note: potency is the fitted concentration of half-maximal effect; % is set by controls: 0 for no effect and ±100 for the full control effect; nearly all actives have a fitted effect of over 55% in size
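Camptothecin absent (DMSO only). Human TDP1-complemented DT40 knockout cells, 400 cells/well, 37 °C for minimum 48 hr; ATP measured via CellTiter-Glo, 30 min dark incubation, luminescence.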
IL-1B inflam inh – inhibitors of inflammasome signaling (IL-1 beta secretion); activity change, % at 57.5 µM; hit rate 4.7% among 360,000; THP-1 LPS/ATP IL-1B secretion, AlphaLISA, 16 h; stronger effect = lower value; in the data active = activity change below about -50%; inconclusive = mostly about -30% to -49%; note: % is set by controls: 0 for no effect and ±100 for the full control effect
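Secreted IL-1B measured by AlphaLISA bead assay after 16 h compound exposure of THP-1 cells; compounds (final up to 57.5 uM) added 1 h before LPS (250 ng/mL) and ATP (1.25 mM) stimulation; lower signal means less secretion.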
SW480 rereplic – DNA re-replication induction in SW480 cells; SW480 DNA re-replication, Hoechst DNA content imaging, 48 h; Potency, µM (series often up to 46.1 µM), for the others: at the highest dose re-replication activation, hits mostly activators; hit rate 1.8% among 340,000; note: potency is the fitted concentration of half-maximal effect; % of control where 0% means no effect; nearly all actives have a fitted effect of over 55% in size
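Image-based read-out: total Hoechst fluorescence of nuclei (405 nm excitation, 500-530 nm emission), with hits raising the fraction of high-intensity nuclei. SW480 colon cells incubated 48 hr with compounds at 37 C.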
MCF10A rereplic – induces DNA re-replication in MCF 10a normal breast cells. hit rate 2.9% among 350,000. MCF 10A DNA re-replication, Hoechst nuclear intensity, 48 h. AID 624296. Potency, µM (doses to about 46.1 µM), without a hit: at the highest dose activity, positive = re-replication, actives largely listed as activators; note: potency is the fitted concentration of half-maximal effect; % of control where 0% means no effect; nearly all actives have a fitted effect of over 50% in size
Chronic BCR inh – inhibitors of chronic active B-cell receptor signaling; ABC-DLBCL IkBa-CBG/CBR reporter, luminescence ratio, 4 h; Potency, µM (highest dose often 46.1 µM), inactives show at the top dose activity change, negative = inhibition, usual class: inhibitors; hit rate 0.05% among 340,000; AID 493014; active = well fitted inhibition curve with a large enough effect in the signal ratio, with a control signal flat, not every such curve was filed as active; inconclusive = small, poorly fitted or top-dose-only effect, or effect the other way, or a change in a side signal; the % refers to the signal ratio;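 note: potency is the fitted concentration of half-maximal effect; plate controls were basal doxycycline-induced cells for no effect and cells given 10 µM MG132 for full effect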
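Cell line TMD8 (human ABC DLBCL), stably expressing tet-inducible CBG68-IkBa fusion and CBR; IMDM/0.5% FBS; cpd up to 46 uM; dox induction, 4 h, 37C/5% CO2; dual luminescence; green/red ratio; MG132 control.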
DT40 TDP1 CPT – growth inhibition of DT40 Tdp1-/-;hTDP1 cells with camptothecin (screen for TDP1 inhibitors). chicken DT40 Tdp1-/-;hTDP1 cells + 20 nM CPT, ATP luminescence, 48 h. Potency, µM (doses to about 46.2 µM), without a hit: top-dose activity change, negative = growth inhibition, hits mostly inhibitors. hit rate 12% among 420,000. AID 686979; note: potency is the fitted concentration of half-maximal effect; % is set by controls: 0 for no effect and ±100 for the full control effect; nearly all actives have a fitted effect of over 55% in size
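Cell growth measured by CellTiter-Glo luminescence after a minimum 48 h, 37 C compound exposure with 20 nM CPT in Tdp1-knockout DT40 cells stably expressing hTDP1, seeded 400/well; qHTS titration format.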
* hit, by the source's call; u = inconclusive; x = no result given; ! = a repeat was not active; [ ] = another dose, or the depositor's remark. Unless noted, calls come from the whole dose curve; as a rule, active = well fitted curve in the direction sought with a large enough effect; inconclusive = small, poorly fitted or top-dose-only effect, or another doubt; inactive = no such curve, though single readings can be large; an effect the other way counts as inactive or inconclusive.

SMILES | TDP1 cell noCPT | IL-1B inflam inh | SW480 rereplic | MCF10A rereplic | Chronic BCR inh | DT40 TDP1 CPT
CCOC1=C2[C@@H](CN(S(=O)(=O)c3ccc(C)cc3)[C@H]2c2cccs2)[C@H]2C(=O)N(c3ccccc3)C(=O)[C@H]2C1 | u | 19 | x | x | x | -15%
CC1Nc2ncnc(N3CCOCC3)c2N(Cc2ccc(Cl)cc2)C1=O (configuration not stated) | u | 0 | 1% | -4% | -24% | -23%
CNc1cccc(-c2c(OC)cccc2OC)n1 | u | 27 | x | x | x | u
O=C(NNC(=O)C12CC3CC(CC(Br)(C3)C1)C2)c1ccccc1F | 6% | -7 | -8% | 0% | -16% | -6%
COc1cccc(-n2cnnc2SC(C)C(=O)NC2CCCC2)c1 (configuration not stated) | -13% | 0 | 3% | 4% | 0% | 0%
Cc1cccc(OC(=O)c2nc(SCc3ccccc3F)ncc2Cl)c1 | -15% | x | x | x | x | -3%
CSc1ccc(CN2CCC(C)(Oc3cnc(Cl)c4ccccc34)C2)cc1 (configuration not stated) | u | 12 | x | x | x | u
O=C(NC1CCN(Cc2ccccc2)CC1)c1ccccc1 | -3% | -3 | -12% | -3% | -1% | -4%
CCOC(=O)/C=c1\s/c(=C\c2ccc(C(F)(F)F)cc2)c(=O)n1CC(=O)NCc1ccco1 | u | -24 | 2.3µM* | 23µM* | 0% | u
COc1ccc(-c2cn3c(n2)sc2cc(C(=O)NC4CCCCCC4)ccc23)cc1 | 7.3µM* | x | x | x | x | u
O=C(CSc1ncnc2nc[nH]c12)N1CCN(c2ccc(Cl)cc2)CC1 | 13µM* | -2 | -7% | 9% | 0% | 23µM*
CCN(CC)CCNC(=O)C(=O)Nc1cc2c3c(c1)CCC(=O)N3CCC2 | 10% | -62* | -10% | 0% | 5% | -6%
CCCN1C(=O)C(Cc2nc3ccccc3c(=O)n2CC)c2cc(Br)ccc21 (configuration not stated) | 1.2µM* | x | x | x | x | 1.2µM*
Cc1cc(N2CCN(Cc3nc(-c4ccc(Cl)cc4)oc3C)CC2)cc(C)n1 | 18µM* | x | u | u | 2% | 12µM*
OC1(c2cccnc2)CCN(Cc2ccc3c(c2)CN(Cc2cccc4nccnc24)CCO3)CC1 | -29% | x | x | x | x | -3%[9.04 µM]
O=c1cc(CN2CCN(c3ccccc3)CC2)c2ccccc2o1 | -1% | -6 | x | x | x | -1%
O=C(c1noc2c1CCCCC2)N1CCN(C(c2ccccc2)c2ccccc2)CC1 | 21µM* | 0 | -1% | 3% | x | 13µM*
CNS(=O)(=O)Cc1ccc2[nH]cc(CCN(C)C)c2c1 | 4.6µM*! | u | -7% | u | 3% | 5.8µM*!
C[C@H](CO)N1C[C@H](C)[C@H](CN(C)S(=O)(=O)c2ccc3ccccc3c2)OCc2cnnn2CCCC1=O | u | -23 | x | x | x | u
CCC(NC(=O)c1cc(COc2ccc(Cl)cc2OC)on1)c1ccncc1 (configuration not stated) | u | -1 | 2% | -1% | 1% | u
O=c1nc(Nc2ccc([N+](=O)[O-])cc2)[nH]c(=O)[nH]1 | 6% | 12 | 0% | 3% | 4% | 27%
O=C(Nc1cc(-c2nc3ccccc3s2)ccc1Cl)c1ccc2c(c1)OCO2 | u | -29 | -10% | 9.2µM* | u | u
CC(=O)Nc1cccc(OCC(O)Cn2cnc3ccccc32)c1 (configuration not stated) | -4% | 22 | 3% | -1% | -1% | -15%
Clc1ccccc1CSc1nc2ccncc2[nH]1 | 23µM* | 8 | -4% | 6% | u | u
CCOc1ccc(S(=O)(=O)N2CCN(C(=O)CCOc3ccccc3C)CC2)cc1 | 18µM* | -12 | u | 7% | 0% | u
SMILES | TDP1 cell noCPT | IL-1B inflam inh | SW480 rereplic | MCF10A rereplic | Chronic BCR inh | DT40 TDP1 CPT
COc1ccc(-c2csc(Nc3cc(C)ccn3)n2)cc1OC | u | -87* | 1% | u | -8% | u
COC(=O)c1ccc2c(c1)C(=O)/C(=C/c1ccc(C)cc1)O2 | 13µM* | 0 | 82% | 19% | 0% | 18µM*
C[n+]1ccnc2ccccc21 | 4µM* | x | x | x | x | 1.4µM*
Cc1cc(C(=O)NNc2ccc(F)cc2)no1 | -8% | 5 | -9% | 13µM* | 3% | 9%
CCOc1ccc(CNC(=O)c2ccc3nc(Cc4ccc(OC)cc4)oc3c2)cc1OC | 13µM* | x | x | x | x | 18µM*
O=C(C1CCN(S(=O)(=O)Cc2ccccc2)CC1)N1CCN(c2ccccc2F)CC1 | -27% | x | x | x | x | u
Cc1cc(Br)ccc1SCC(=O)NCC(c1ccco1)N1CCCCC1 (configuration not stated) | u | -24 | -4% | 20% | u | 18µM*
O=C(Nc1ccccc1)c1cc(C2CCCN(C(=O)C/C=C/c3ccccc3)C2)on1 (configuration not stated) | 21µM* | -3 | x | x | x | u
CCOc1ccccc1CNC(=O)CCCn1ccc2cc(S(=O)(=O)N3CCCC3)ccc21 | 21µM* | 5 | -4% | -2% | -18% | 23µM*
COc1ccc(CNC(=O)CC23CC4CC(CC(C4)C2)C3)cc1OC | -24% | 23 | -69% | -7% | 0% | u
Cn1cc(C(=O)O)c(=O)c2cc(S(=O)(=O)N3CCOCC3)ccc21 | 23µM* | x | x | x | 0% | 16µM*
Cc1ccc(S(=O)(=O)NCC(=O)NCC(=O)OCc2c(F)cccc2Cl)cc1 | -15% | 19 | 18µM* | 9% | u | -8%
O=C(NC(=S)Nc1nc(-c2cccc([N+](=O)[O-])c2)cs1)c1cc(Cl)ccc1Cl | 16µM* | -2 | u | u | -2% | -83%
Cc1ccc(-c2cc(C(=O)NCc3ccco3)c3ccccc3n2)o1 | u | 9 | 4% | -2% | 5% | u
COc1ccc(C)cc1NC(=O)c1cccc(-c2ccc(OC(C)=O)cc2)c1 | u | -17 | 16% | u | u | -29%
